# Experimental data published in PubChem BioAssay AID425 (Sanford-Burnham Center for Chemical Genomics, 2006).
# Values joined by “and” are separate entries in the source; they are usually repeats but may differ in a detail not shown here. Identical values can stand only once. Screen size: about 110,000 compounds; about 190 (0.17%) were called active. The sample holds actives, similar compounds and a random draw of the others, so the mix is not that of the screen. Rule as the data show it: active = inhibition above about 50%; inactive = the rest. Entries with a potency or affinity are not part of this list. A structure can be active in one record and inactive in another.
# Molecular target: Dual specificity protein phosphatase 6 (Rattus norvegicus) (UniProt Q64346)
# Sequence (Q64346 whole entry, looked up): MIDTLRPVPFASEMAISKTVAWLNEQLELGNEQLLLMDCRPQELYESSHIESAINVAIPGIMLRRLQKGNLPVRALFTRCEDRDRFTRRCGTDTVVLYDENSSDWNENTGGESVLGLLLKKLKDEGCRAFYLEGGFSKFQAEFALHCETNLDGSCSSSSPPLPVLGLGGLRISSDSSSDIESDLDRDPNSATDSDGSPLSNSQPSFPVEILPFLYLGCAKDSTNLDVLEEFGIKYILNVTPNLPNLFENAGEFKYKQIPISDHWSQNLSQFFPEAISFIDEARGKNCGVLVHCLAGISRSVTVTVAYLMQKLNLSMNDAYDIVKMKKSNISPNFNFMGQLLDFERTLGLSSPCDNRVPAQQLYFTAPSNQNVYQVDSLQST
# Test: MKP-3 phosphatase inhibitors, primary screen, biochemical, rat enzyme, in vitro (AID 425);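 also: plate controls were vehicle for no effect and reference inhibitor for full effect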
# Conditions: recombinant MKP-3 phosphatase activity, fluorescence; at 20 µM; stronger effect = higher value
row,Structure (SMILES),inhibition
1,COc1ccc2c(c1OC)CN(C)CCc1cc3c(cc1C(O)C2)OCO3 (stereo not given),-15.6% (inactive)
2,COC(=O)c1ccc(C(=O)OC)c(N)c1,-12.2% (inactive)
3,Cc1cc2c(cc1Br)NC(=O)C2=O,1.5% (inactive)
4,Nc1ccc(S(=O)(=O)O)c2cccc(O)c12,29.8% (inactive) and 64.8% (active)
5,CCOc1ccc(-n2c(SCC(N)=O)nc3c([nH]c4ccccc43)c2=O)cc1,-3.1% (inactive)
6,Nc1nnc(SCc2coc(-c3ccc(Cl)cc3)n2)s1,-7.1% (inactive)
7,Cc1c(N2C(=O)c3cccc([N+](=O)[O-])c3C2=O)c(=O)n(-c2ccccc2)n1C,1.8% (inactive)
8,CCOC(=O)c1c2c(n(Cc3ccccc3)c1C)C(=O)C(=O)c1ccc(Br)cc1-2,34% (inactive)
9,O=C1NC(=Nc2ccc(Br)cc2)S/C1=C\c1ccccc1[N+](=O)[O-],1.9% (inactive)
10,Cn1c(O)c(N=NC(=O)COc2ccc3ccccc3c2)c2cc(Br)ccc21,3% (inactive)
11,COc1ccc(O)c(CN2CCN(Cc3ccccc3[N+](=O)[O-])CC2)c1,-3.5% (inactive)
12,Cc1nc2ncccn2c1-c1csc(Nc2cccc(O)c2)n1,2.7% (inactive)
13,O=C(Nc1ccccc1Cl)c1cccc(NC(=O)C(F)(F)F)c1,98.8% (active)
14,COc1cc(/C=C2\SC(NC(C)=O)=NC2=O)cc(Br)c1OC,3.2% (inactive)
15,Cc1ccc(C)n1-c1cc(C(=O)O)ccc1Cl,101% (active)
16,CC(C)=C1C2CCC1C(C(=O)NCCC1=CCCCC1)C2C(=O)O (stereo not given),1.3% (inactive)
17,COc1ccc(/C=C2/SC(=O)N(CC(=O)Nc3ccc(F)c(Cl)c3)C2=O)cc1OC,1.4% (inactive)
18,Cc1ccc(/C=C2\NC(=O)c3ccccc3C2=O)cc1,21% (inactive)
19,CC(=O)c1ccc(NC(=O)c2ccc(-c3ccc(Br)cc3)o2)cc1,10.6% (inactive)
20,O=C1NC(=S)N/C1=C/c1ccc(-c2cccc(Br)c2)o1,0.8% (inactive)
21,O=C(O)C1C2C=CC(O2)C1C(=O)Nc1ccccc1C(F)(F)F (stereo not given),4.5% (inactive)
22,O=C(NCC1CCCO1)c1cc2nc(-c3ccc([N+](=O)[O-])cc3)cc(C(F)(F)F)n2n1 (stereo not given),95.8% (active)
23,Cc1c(C)n(O)c2ccc3nonc3c12,2.7% (inactive)
24,O=[N+]([O-])c1ccc(C2Nc3ccc([N+](=O)[O-])cc3C3C=CCC32)cc1 (stereo not given),6.6% (inactive)
25,CC(=O)Nc1ccc(NC2=C(Cl)C(=O)c3ccccc3C2=O)cc1,3.8% (inactive)

row,Structure (SMILES),inhibition
1,Cc1ccc(C)c(C(=O)COC(=O)c2ccc(Br)o2)c1,-15.9% (inactive)
2,CNc1ccc2c(O)cc(S(=O)(=O)O)cc2c1,65.1% (active)
3,COc1ccc(-n2c(C)cc(C)nc2=O)cc1,-1.5% (inactive)
4,CCn1c(/N=C/c2c[nH]c3ccccc23)nc2ccccc21,-7.4% (inactive)
5,Cc1ccc(C)n1-c1ccccc1C(=O)O,72.7% (active)
6,O=C(O)C1Nc2c(C(=O)N3CCOCC3)cccc2C2C=CCC12 (stereo not given),0.2% (inactive)
7,CCOc1ccc(N2C(=O)/C(=C/c3ccc(N(CC)CC)o3)C(=O)NC2=S)cc1,-0.2% (inactive)
8,CCc1ccc(O)c(N=Cc2cc(Br)cc(Br)c2O)c1,1.5% (inactive)
9,O=C1C(Nc2ccc(Cl)cc2)=C(N2CCOCC2)C(=O)c2ccccc21,2% (inactive)
10,O=C(O)C1Nc2ccc([N+](=O)[O-])cc2C2C=CCC12 (stereo not given),63.7% (active)
11,COc1ccc(N(Cc2cc3ccc(C)cc3[nH]c2=O)C(C)=O)cc1,-3.9% (inactive)
12,C/C(O)=C\C(N)=N/c1nc(C)cc(C)n1,2.7% (inactive)
13,COc1ccc(CCCc2nnc(SCC(=O)Nc3ncc(C)s3)o2)cc1,-9.2% (inactive)
14,Cc1ccc(-c2nnn(CC(=O)N(Cc3ccccc3)C(C(=O)NC3CCCC3)c3ccncc3)n2)o1 (stereo not given),-0.8% (inactive)
15,O=C(CSc1ccccn1)N/N=C\c1c[nH]c2ccccc12,-0.6% (inactive)
16,Cc1cccc(-c2nnc(SCc3nc4ccccc4[nH]3)n2Cc2ccco2)c1,-6.8% (inactive)
17,COc1ccc(/C=C/C(=O)Nc2ccc(C)c([N+](=O)[O-])c2)cc1OC,-0.5% (inactive)
18,CCOc1cccc(=[O+]CC)c2c(C)oc(C)c12,96.5% (active)
19,Cn1c(=O)oc2cc(S(=O)(=O)Nc3ccc(Cl)cc3F)ccc21,-2.1% (inactive)
20,CCOc1ccc(N(CC(=O)NCc2ccccc2)S(C)(=O)=O)cc1,-13.8% (inactive)
21,C=CCN1C(=O)/C(=C\c2ccc([N+](=O)[O-])o2)C(=O)NC1=S,95.8% (active)
22,CCOC(=O)/C=C/CSc1nc2sc3c(c2c(=O)[nH]1)CCCC3,3.4% (inactive)
23,COc1ccc(-n2c(O)c(/C=C3\C=CC=N3)c(=O)[nH]c2=O)cc1,2.1% (inactive)
24,CC(C)(C)c1ccc(OCC(=O)NC2CCS(=O)(=O)C2)cc1 (stereo not given),3% (inactive)
25,O=C(O)c1cccc(-c2ccc(/C=N/Nc3ccc([N+](=O)[O-])cn3)o2)c1,51.1% (active)

row,Structure (SMILES),inhibition
1,Cc1ccc(C)n1-c1ccc(Br)cc1C(=O)O,0.2% (inactive)
2,Cc1ccsc1C=Nc1ccc(O)cc1,-7% (inactive)
3,COC(=O)c1ccc(-n2c(C)cc(/C=N/n3cnnc3)c2C)cc1,-6.7% (inactive)
4,CN1C(=O)/C(=C\c2cc(Br)ccc2OCc2ccccc2)SC1=S,2.6% (inactive)
5,Cc1ccc(-c2ccccc2)n1-c1ccc(O)c(C(=O)O)c1,42.1% (inactive)
6,Cc1cccc(N=Cc2ccc([N+](=O)[O-])s2)c1,49.9% (inactive)
7,COc1ccc(-c2cc(C(=O)N/N=C(\C)c3ccc([N+](=O)[O-])cc3)[nH]n2)cc1,4% (inactive)
8,CCOc1ccc2nc(Nc3nc(O)c(C)c(=O)[nH]3)nc(C)c2c1,0.7% (inactive)
9,O=C(CN1C(=O)/C(=C/c2ccccc2)SC1=S)Nc1cccc(C(=O)O)c1,-1% (inactive)
10,Cc1ccc(NC(=O)C(=O)NCC(C)C)cc1,-6.8% (inactive)
11,NC(=O)c1cc(NC(=O)COc2ccc(F)cc2)c(Cl)cc1Cl,-1.1% (inactive)
12,CCN(CC)C(=O)CSc1nc2cccnc2n1-c1ccccc1OC,-6.6% (inactive)
13,Cn1c(/C=C/c2ccc(Br)cc2)nc2ccccc2c1=O,0.8% (inactive)
14,O=C(O)CCCCCN1C(=O)C(=O)/C(=C(/O)c2ccccc2)C1c1ccc(F)cc1 (stereo not given),0.8% (inactive)
15,O=C(c1cn(-c2ccccc2)nc1-c1ccc(F)cc1)N1CCOCC1,-13.6% (inactive)
16,COc1cccc2c(Cl)cc(C)nc12,-2.4% (inactive)
17,Cc1ccc(OCC(=O)N(Cc2ccc(N(C)C)cc2)C2CCS(=O)(=O)C2)cc1 (stereo not given),-8.2% (inactive)
18,O=C(O)c1ccc(-n2cccc2)cc1O,4.3% (inactive)
19,O=C(Nc1ccc(-c2nc3ccccc3[nH]2)cc1)c1cc2ccccc2o1,53.5% (active)
20,Oc1c(Br)cc(Cl)cc1C=Nc1cccc2nsnc12,42.7% (inactive)
21,CS(=O)(=O)N(CC(=O)NCc1ccccn1)c1ccc2c(c1)OCCO2,-1.1% (inactive)
22,CCOC(=O)c1c(NC(=S)NCc2ccccc2)sc2c1CCC2,0% (inactive)
23,CSc1nc(NCCOCCO)c2sc3nc(-c4ccco4)c4c(c3c2n1)CCC4,-0.3% (inactive)
24,O=C1NN(c2ccccc2)C(=O)/C1=C/c1ccc(-c2cccc([N+](=O)[O-])c2)o1,6.9% (inactive)
25,O=c1oc2cc(O)c([N+](=O)[O-])cc2cc1-c1csc(-c2cc3ccccc3oc2=O)n1,85.1% (active)

row,Structure (SMILES),inhibition
1,O=C(Nc1ccc(Br)cc1)N1CCCCCCC1,-0.5% (inactive)
2,Cc1[nH]n2c(=O)cc(C(C)C)nc2c1-c1ccccc1,-5.8% (inactive)
3,COc1ccc2c(c1)c(=O)c(Br)c(C)n2Cc1ccccc1,-17.6% (inactive)
4,O=C(Nc1nncs1)c1cc(-c2ccccc2Cl)nc2ccccc12,1.9% (inactive)
5,CN(C)CCCNC(=O)c1cccc(F)c1,-3.1% (inactive)
6,CCOC(=O)c1sc2ncn(C(C)C(=O)OCC)c(=O)c2c1C (stereo not given),0.5% (inactive)
7,Cc1cc(Cl)c2cc(C(=O)O)ccc2n1,3.5% (inactive)
8,O=C(NCC1CCCO1)c1ccc(Cl)cc1 (stereo not given),-0.2% (inactive)
9,O=C(COc1ccc(=O)n(-c2ccccc2)n1)Nc1ccccc1,1.2% (inactive)
10,CCN1C(=O)NC(c2cccnc2)C(C(=O)OC)=C1C (stereo not given),-5.5% (inactive)
11,COc1cc(NC(=O)c2cc3nc(-c4ccccc4)cc(C)n3n2)c(OC)cc1Cl,10.6% (inactive)
12,O=C(O)c1cccc2c1NC(c1ccc(Cl)cc1)C1CC=CC21 (stereo not given),69.9% (active)
13,O=S1(=O)N=C2CCCN2C(c2ccc(F)cc2)N1 (stereo not given),-14.7% (inactive)
14,CCOC(=O)C1C(=O)CC(C)(O)C(C(=O)OCC)C1c1ccc(OCC)cc1 (stereo not given),0.2% (inactive) and -2.5% (inactive)
15,COc1ccc(/C=N/NC(=O)CCn2c3ccccc3c3ccccc32)cc1,0.1% (inactive)
16,Cc1ccc(/C(O)=C(\C#N)c2nc3ccccc3[nH]2)cc1,5.3% (inactive)
17,CCOC(=O)C(C(=O)OCC)c1cc(Br)c2noc3c2c1C(=O)c1ccccc1-3,23.6% (inactive)
18,O=C1NC(=O)/C(=C\c2ccccc2Cl)S1,-2.9% (inactive)
19,CC(C)(C)C1=CC(N)=C(C(C)(C)C)C(=O)C1=O,86.4% (active)
20,CN(C(=S)Nc1ccccc1)c1ccccc1,50.8% (active)
21,CCOC(=O)c1c(C)[nH]c(/C=C(/C#N)C(N)=NCc2ccccc2)c1O,1.3% (inactive)
22,COc1cc(/C=C2/SC(=S)NC2=O)c([N+](=O)[O-])cc1OC,50.1% (active)
23,Cn1c(/C=C/c2cccnc2)nc2ccccc2c1=O,-2.3% (inactive)
24,O=C1C(Nc2ccc(Cl)cc2)=C(N2CCCCC2)C(=O)c2ccccc21,55.2% (active)
25,CCOc1ccccc1C=Nc1cc(Cl)cc(Cl)c1,-0.8% (inactive)
